# Measured values: PubChem BioAssay (Tox21)
# Records with an inconclusive call do not appear. Entries that show only a call come without a potency. Unmarked numbers belong to inactive results. Active and inactive are the calls of the source. Unless noted, the call rests on the fitted dose curve; in most records, active means well fitted curve in the direction sought with a large enough effect in the repeat runs; inconclusive means weak or mixed curves; inactive means no such curve, though single readings can be large; an effect the other way counts as inactive or inconclusive.
# Tests used:
# [1] = biological target: Retinoic acid receptor RXR-alpha (Homo sapiens) (UniProt P19793); experiment: qHTS assay to identify small molecule agonists of the RXR signaling pathway (AID 1159527; calls by dose curve; further: nearly all actives have a fitted effect of over 35% in size; further: potency means the concentration at half of the fitted maximal effect)
# How it was run: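 Read-out: beta-lactamase FRET ratio (405 nm excitation, 460 and 530 nm emission) after 2 hr substrate loading at room temperature. Cells were RXR-alpha-UAS-bla HEK 293T treated with compounds for 16 hr in 2% charcoal-stripped FBS medium.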
# [2] = qHTS assay to identify small molecule agonists of the RXR signaling pathway - cell viability counter screen (AID 1159529); further: series mostly up to about 77 µM; nearly all actives have a fitted effect of over 50% in size
# How it was run: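 HEK 293T RXRa-bla cells, 2% CS-FBS; 5 h settle; cpd 16 h 37 C, 5% CO2; CellTiter-Glo 30 min RT, luminescence. Tetraoctyl ammonium bromide as positive control.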
# [3] = qHTS assay to identify small molecule antagonists of the retinoid acid receptor (RAR) signaling pathway - cell viability counter screen (AID 1159551); further: nearly all actives have a fitted effect of over 35% in size
# How it was run: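 In this counter screen, the RARE-luciferase line C3RL4 was exposed for 6 h at 37 C and 5% CO2 to compounds with retinol at 1 uM final. Cellular ATP, read by luminescence, served as the viability measure.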
# [4] = qHTS assay to identify small molecule antagonists of the retinoic acid receptor (RAR) signaling pathway (AID 1159552; further: nearly all actives have a fitted effect of over 50% in size; further: potency means the concentration at half of the fitted maximal effect)
# How it was run: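 Cells of the C3RL4 line were seeded, incubated overnight, then dosed with compounds in DMSO followed immediately by retinol (1 uM final). Six hours later luciferase detection reagent went in; signal was measured after 30 min at RT.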
# [5] = qHTS assay to identify small molecule agonists of the retinoic acid receptor (RAR) signaling pathway (AID 1159553)
# How it was run: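 In this cell-based screen, 1,000 C3RL4 cells per well were cultured overnight, dosed with test chemicals in DMSO for 6 hr, and assessed for RARE luciferase luminescence.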
# [6] = qHTS assay to identify small molecule antagonists of the estrogen related receptor (ERR) signaling pathway - cell viability counter screen (AID 1224818); further: series mostly up to about 46 µM
# How it was run: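 Viability of ERR cells, CellTiter-Fluor fluorescence; 17.5 h compound exposure at 37 C, DMSO vehicle; 30 min reagent incubation at 37 C/5% CO2.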
# [7] = qHTS assay to identify small molecule antagonists of the estrogen related receptor signaling pathway with the pleiotropic PPARgamma coactivator (PGC) cell viability counter screen (AID 1224822; further: series mostly up to about 46 µM)
# How it was run: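 17.5 h compound treatment of PGC/ERR cells at 37 C; readout CellTiter-Fluor fluorescence; run alongside the PGC/ERR antagonist screen to flag cytotoxic compounds.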
# Sequence of Retinoic acid receptor RXR-alpha (Homo sapiens) (P19793 whole entry, looked up): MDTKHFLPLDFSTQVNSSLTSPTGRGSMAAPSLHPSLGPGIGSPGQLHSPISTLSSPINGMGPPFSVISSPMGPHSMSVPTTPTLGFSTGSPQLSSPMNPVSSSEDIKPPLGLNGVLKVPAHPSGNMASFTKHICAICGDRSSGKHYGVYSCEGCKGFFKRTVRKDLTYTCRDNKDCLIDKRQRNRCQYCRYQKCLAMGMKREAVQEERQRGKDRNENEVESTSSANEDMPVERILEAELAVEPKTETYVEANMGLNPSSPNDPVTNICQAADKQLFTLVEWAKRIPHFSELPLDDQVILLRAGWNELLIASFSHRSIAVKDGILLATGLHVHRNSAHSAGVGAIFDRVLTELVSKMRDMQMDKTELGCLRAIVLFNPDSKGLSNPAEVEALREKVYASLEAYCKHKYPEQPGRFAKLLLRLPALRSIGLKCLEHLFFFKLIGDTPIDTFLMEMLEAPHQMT
structure (smiles),measurement,setting,value
COc1cc(O)cc(O)c1,Potency,[1],inactive
same,Potency,[2],inactive
same,outcome,[3],inactive
CC(C=O)Cc1ccc(C(C)C)cc1 (configuration not stated),Potency,[1],inactive
same,Potency,[2],inactive
same,outcome,[3],inactive
O=c1[nH]c(=O)n([C@H]2O[C@H](CO)[C@@H](O)[C@@H]2O)cc1/C=C\Br,Potency,[1],inactive
same,Potency,[2],inactive
same,outcome,[3],inactive
COc1cc(C)cc(O)c1,Potency,[1],inactive
same,Potency,[2],inactive
same,outcome,[3],inactive
CC(CCO)CCCC(C)(C)O (configuration not stated),Potency,[1],3.09 µM (active)
same,Potency,[2],inactive
same,outcome,[3],inactive
CC(C)COC(=O)c1ccccc1O,Potency,[1],inactive
same,Potency,[2],inactive
same,outcome,[3],inactive
NC(CS)C(=O)O (configuration not stated),Potency,[1],inactive
same,Potency,[2],inactive
same,outcome,[3],inactive
NCCN1CCNC1=O,Potency,[1],inactive
same,Potency,[2],inactive
same,outcome,[3],inactive
O=C(O)/C=C/c1ccc(/C=C/C(=O)O)cc1,Potency,[1],inactive
same,Potency,[2],inactive
same,outcome,[3],inactive
CCN1CCN(c2cc3c(cc2F)c(=O)c(C(=O)O)cn3C2CC2)CC1,Potency,[1],inactive
same,Potency,[2],inactive
same,outcome,[3],inactive
CN(C)CCn1nnnc1SCC1=C(C(=O)O)N2C(=O)[C@@H](NC(=O)Cc3csc(N)n3)[C@H]2SC1,Potency,[1],inactive
same,Potency,[2],inactive
same,outcome,[3],inactive
c1ccc2cnncc2c1,Potency,[1],inactive
same,Potency,[2],inactive
same,outcome,[3],inactive
CC(C)CCCC(C)CCCC(C)CCCCC(C)CCCC(C)CCCC(C)C (configuration not stated),Potency,[1],inactive
same,Potency,[2],inactive
same,outcome,[3],inactive
CO[Si](OC)(OC)OC,Potency,[1],inactive
same,Potency,[2],inactive
same,outcome,[3],inactive
CC(C)CCCCCCN,Potency,[1],inactive
same,Potency,[2],inactive
same,outcome,[3],inactive
CO[Si](CCCNCCC[Si](OC)(OC)OC)(OC)OC,Potency,[1],inactive
same,Potency,[2],inactive
same,outcome,[3],inactive
C=CCOc1nc(OCC=C)nc(OCC=C)n1,Potency,[1],inactive
same,Potency,[2],inactive
same,outcome,[3],inactive
NC(N)=NS(=O)(=O)c1ccc(N)cc1,Potency,[1],inactive
same,Potency,[2],inactive
same,outcome,[3],inactive
COc1cc(C(=O)N2CCOCC2)cc(OC)c1OC,Potency,[1],inactive
same,Potency,[2],inactive
same,outcome,[3],inactive
NC(=O)c1c(Cl)cccc1Cl,Potency,[1],inactive
same,Potency,[2],inactive
same,outcome,[3],inactive
O=C(O)c1ccc[n+]([O-])c1,Potency,[1],inactive
same,Potency,[2],inactive
same,outcome,[3],inactive
CCCCOCC(C)OCC(C)O (configuration not stated),Potency,[1],inactive
same,Potency,[2],inactive
same,outcome,[3],inactive
CC(C)=CC(=O)O,Potency,[1],inactive
same,Potency,[2],inactive
same,outcome,[3],inactive
NS(=O)(=O)c1cc2c(cc1Cl)NC(CSCc1ccccc1)=NS2(=O)=O,Potency,[1],inactive
same,Potency,[2],inactive
same,outcome,[3],inactive
OCC(O)[C@@H](O)[C@H](O)[C@H](O)CO[C@H]1O[C@H](CO)[C@@H](O)[C@H](O)[C@H]1O (some centres not stated),Potency,[1],inactive
same,Potency,[2],inactive
same,outcome,[3],inactive
CN1[C@@H]2CC[C@H]1CC(NC(=O)n1c(=O)[nH]c3ccccc31)C2 (some centres not stated),Potency,[1],inactive
same,Potency,[2],inactive
same,outcome,[3],inactive
C=C(C)C(=O)OCCCCCCCCCCCCCCCCCC,activation,[1],6.68% [at 15.8 µM]
same,"activity change, negative = cytotoxicity",[2],15.1% [at 15.8 µM]
same,"activity change, negative = cytotoxicity",[3],-0.339% [at 19 µM]
O=c1[nH]c2ccccc2c(=O)n1CCCl,Potency,[1],inactive
same,outcome,[3],inactive
CSc1nc(NC2CC2)nc(NC(C)(C)C)n1,Potency,[1],inactive
same,outcome,[3],inactive
CCCCCCCCC=O,Potency,[1],inactive
same,outcome,[3],inactive
C[C@H](O)C(=O)Nc1c(I)c(C(=O)NC(CO)CO)c(I)c(C(=O)NC(CO)CO)c1I,Potency,[1],inactive
same,Potency,[2],inactive
same,outcome,[3],inactive
O=C(O)c1ccccc1S,Potency,[1],inactive
same,Potency,[2],inactive
same,outcome,[3],inactive
CCCCN(CCO)CCO,Potency,[1],inactive
same,outcome,[3],inactive
CCCCCOC(=O)Nc1nc(=O)n([C@@H]2O[C@H](C)[C@@H](O)[C@H]2O)cc1F,Potency,[1],inactive
same,outcome,[3],inactive
Cc1ncc(CSSCc2cnc(C)c(O)c2CO)c(CO)c1O,Potency,[1],inactive
same,Potency,[2],inactive
same,outcome,[3],inactive
O=C(CCOCCOCCOCCOCCC(=O)Nc1c(I)cc(I)c(C(=O)O)c1I)Nc1c(I)cc(I)c(C(=O)O)c1I,Potency,[1],inactive
same,Potency,[2],inactive
same,Potency,[4],inactive
CC/C=C\CCCCO,Potency,[1],inactive
same,Potency,[2],inactive
same,outcome,[3],inactive
Nc1[nH]c(=O)ncc1F,Potency,[1],inactive
same,Potency,[2],inactive
same,outcome,[3],inactive
CC1=CCC2C(C1)C2(C)C (configuration not stated),Potency,[1],inactive
same,outcome,[3],inactive
C=C(C)[C@@H]1CCC2=CC(=O)C[C@@H](C)[C@]2(C)C1,Potency,[1],inactive
same,outcome,[3],inactive
C#CC(O)C(CC)CCCC (configuration not stated),Potency,[1],inactive
same,Potency,[2],inactive
same,outcome,[3],inactive
CC1CCN(CCCC(=O)c2ccc(F)cc2)CC1,Potency,[1],inactive
same,outcome,[3],inactive
O=C(O)CCNC(=O)c1ccc(N=Nc2ccc(O)c(C(=O)O)c2)cc1,Potency,[1],inactive
same,outcome,[3],inactive
NC(=O)CCCCC1CCSS1 (configuration not stated),Potency,[1],inactive
same,Potency,[2],inactive
same,outcome,[3],inactive
CNc1ncnc2nc[nH]c12,Potency,[1],inactive
same,Potency,[2],inactive
same,Potency,[4],inactive
CC(=O)OC(C)(C)C,Potency,[1],inactive
same,Potency,[2],inactive
same,outcome,[3],inactive
CCCCC=O,Potency,[1],17.4 µM (active)
same,Potency,[2],inactive
same,outcome,[3],inactive
CC(C)[C@H](N)C(=O)OCCOCn1cnc2c(=O)[nH]c(N)nc21,Potency,[1],inactive
same,Potency,[2],inactive
same,outcome,[3],inactive
COc1cccc(Br)c1,Potency,[1],inactive
same,outcome,[3],inactive
OCC(CO)(CO)COCC(CO)(CO)CO,Potency,[1],inactive
same,Potency,[2],inactive
same,outcome,[3],inactive
O=C(O)C1CCC1,Potency,[1],inactive
same,Potency,[2],inactive
same,outcome,[3],inactive
Nc1ccc2cc(S(=O)(=O)O)ccc2c1,Potency,[1],inactive
same,outcome,[3],inactive
CCCCCCCCCCC1CO1 (configuration not stated),Potency,[1],inactive
same,Potency,[2],inactive
same,outcome,[3],inactive
COc1cccc(OC)c1,Potency,[1],inactive
same,Potency,[2],inactive
same,outcome,[3],inactive
NS(=O)(=O)c1cc2c(cc1C(F)(F)F)NC(Cc1ccccc1)NS2(=O)=O (configuration not stated),Potency,[1],inactive
same,Potency,[2],inactive
same,outcome,[3],inactive
OCc1ccccn1,Potency,[1],inactive
same,outcome,[3],inactive
CC(C)CCOC(=O)CC(C)C,Potency,[1],inactive
same,outcome,[3],inactive
C1COCCO1,Potency,[1],inactive
same,Potency,[2],inactive
same,outcome,[3],inactive
COC(=O)CCCC(=O)O,Potency,[1],inactive
same,Potency,[2],inactive
same,outcome,[3],inactive
O=Cc1ccccc1[N+](=O)[O-],Potency,[1],inactive
same,Potency,[2],inactive
same,outcome,[3],inactive
Nc1cc(C(Cl)=C(Cl)Cl)c(S(N)(=O)=O)cc1S(N)(=O)=O,Potency,[1],inactive
same,outcome,[3],inactive
CCCCCCCCCCCCCCCCCCOCC(O)CO (configuration not stated),Potency,[1],inactive
same,Potency,[2],inactive
same,outcome,[3],inactive
OC/C=C/c1ccccc1,Potency,[1],inactive
same,outcome,[3],inactive
Nc1ccn(C2CO[C@H](CO)O2)c(=O)n1 (some centres not stated),Potency,[1],inactive
same,outcome,[3],inactive
COC(C(=O)O)c1ccccc1 (configuration not stated),Potency,[1],inactive
same,outcome,[3],inactive
O=S(=O)(c1cccc2cnccc12)N1CCCNCC1,Potency,[1],inactive
same,outcome,[3],inactive
same,Potency,[4],29.8 µM (active)
same,Potency,[5],inactive
OCCN1C[C@H](O)[C@@H](O)[C@H](O)[C@H]1CO,Potency,[2],inactive
COC(=O)C1=C(C)NC(C)=C(C(=O)OCC(C)=O)C1c1ccccc1[N+](=O)[O-] (configuration not stated),Potency,[1],inactive
same,outcome,[3],inactive
same,Potency,[4],inactive
same,Potency,[5],inactive
Cn1ccc2cc3c(cc21)CCN3C(=O)Nc1cccnc1,activation,[1],14.3% [at 15.8 µM]
same,"activity change, negative = cytotoxicity",[3],-1.31% [at 19 µM]
same,"activity, negative = inhibition",[4],169% [at 19 µM]
same,outcome,[6],inactive
same,outcome,[7],inactive
NC(=O)Nc1nc2ccccc2[nH]1,Potency,[1],inactive
same,Potency,[4],inactive
same,Potency,[5],inactive
[O-][N+](=Nc1ccccc1)c1ccccc1,Potency,[1],inactive
same,outcome,[3],inactive
CCC(=O)c1cccc(Cl)c1,Potency,[1],inactive
same,outcome,[3],inactive
same,Potency,[4],inactive
CSc1ccc(C=O)cc1,Potency,[1],inactive
same,Potency,[4],inactive
